Source: ChEMBL document CHEMBL3988442, “University of Dundee, Small-Polar-MMV Screening Library” (2021)
About 13,000 (27%) of roughly 48,000 compounds showed an effect of 50% or more. The list shows a part of the results.

test system: Wolbachia pipientis; experiment: Anti-Wolbachia Cell-Based Screen; format: functional; design: scale not given: in the data most compounds retested in dose-response had high values; settings: 5 µM

SMILES	Percent Effect
CN1CCOC(CNCc2nc(-c3cccnc3)no2)C1 (stereo not given)	17.39%
Cc1nc(CN2CCC(CNC(=O)C3CCOC3)CC2)oc1C (stereo not given)	-1.518%
Cc1noc(-c2cnc(NCC3CCCO3)nc2-c2ccco2)c1C (stereo not given)	115.5%
Cc1ccccc1N1CCCN(C(=O)CCc2cccnc2)CC1	13.31%
O=C1CCC2(CCCN(CCn3cc(Cl)cn3)C2)CN1C1CCCC1 (stereo not given)	113%
Cc1csc(C2(NC(=O)NCCN3CCOCC3)CCCC2)n1	-11.69%
CCn1cc(CN2CCCN(C(=O)CCn3cc(C)cn3)CC2)cn1	86.19%
COc1ncc(-c2cc(NC3CCCC3)nc3[nH]ccc23)c(OC)n1	5.51%
COc1ccc(OC2CCN(C(=O)c3ccc(C(C)=O)s3)CC2)cc1	-8.42%
Cc1n[nH]cc1CNC(C(=O)N1CCCCC1)c1ccccc1 (stereo not given)	2.279%
CN(C)CCNCC1(O)CCCN(Cc2cccc(F)c2F)C1=O (stereo not given)	-8.676%
Cc1cnc(CNc2c(F)cccc2-n2cccn2)o1	-16.45%
CCOC(=O)N1CCN(c2nc(NCCCO)c3ccccc3n2)CC1.Cl	3.007%
CC(C)C(=O)N1CCCC(Cc2cccnc2)C1 (stereo not given)	104.6%
O=C(c1ccc(SC(F)F)cc1)N1CCOCC1c1ncon1 (stereo not given)	2.35%
CCSCc1ccc(C(=O)N2CCCN(CC(N)=O)CC2)cc1	111.3%
COCCOCC(=O)N1C[C@H]2CC[C@@H]1CN(C1Cc3ccccc3C1)C2	11.56%
O=C(O)c1ncccc1OCC(F)(F)F	2.885%
CCOC1CCCN(C(=O)Nc2cnn(CC(F)F)c2)C1 (stereo not given)	6.944%
CC(=O)N1CCOCC(Cc2ccc3c(ccn3C(C)=O)c2)C1 (stereo not given)	130%
Cc1nc(COCc2cnc3n2CCN(CC2CCC2)C3C)cs1.O=C(O)C(F)(F)F (stereo not given)	-9.854%
Cn1nc2c(cc1=O)CN(CCc1nc3ccccc3c(=O)[nH]1)CC2	5.907%

SMILES	Percent Effect
COc1ccc(Cc2noc(C3=NN(C)C(=O)CC3)n2)cc1OC	-17.82%
CCc1ccc(O)c(C(=O)NC2CCN(C(=O)OC)CC2)c1	2.941%
CCc1ncc(C(=O)N2CCN(C(=O)COc3ccccc3)CC2)cn1	3.835%
CN(CCS(=O)(=O)c1cc(Cl)ccc1Cl)CC(=O)Nc1ccc(F)cc1	-4.797%
Cc1cc2n(n1)CC(CNC1CCN(C(=O)c3ccco3)CC1)CN2 (stereo not given)	7.634%
Cc1cc(C2CCC2)nc(N2CC(n3cccn3)C2)n1	18.14%
NC(=O)CN1CC2(CCC1=O)CCN(Cc1ccc(Cl)c(F)c1)CC2	13.87%
OCC1CCCN(Cc2c(C3CCCC3)[nH]c3ncccc23)C1 (stereo not given)	82.97%
O=C(NC1COC2(CCN(Cc3ccccn3)CC2)C1)c1ccccn1.O=C(O)C(F)(F)F (stereo not given)	-3.603%
NCCC(=O)N1CCC2(CC1)CN(C(=O)c1ccc(Cl)cc1)CCO2	94.29%
CCc1nc(CN(C)C2CCN(Cc3cnc(C)cn3)C2)no1 (stereo not given)	5.773%
CCc1nccn1CC(=O)Nc1cccc(C(=O)OC)c1	94.76%
O=C(O)[C@@H]1CN(C2CCOCC2)C[C@H]1C1CC1	12.44%
CC(=O)c1cccc(NS(=O)(=O)c2cc(C)c(C(=O)O)s2)c1	6.094%
CCOc1ccc(S(=O)(=O)NCCc2ccc(N(C)C)cc2)cc1F	9.493%
CCC(C(=O)NCc1noc(Cc2cccs2)n1)n1cccn1 (stereo not given)	-1.383%
CCCC1(CO)CCCN(Cc2nccs2)C1 (stereo not given)	-16.5%
CNC(=O)Cc1csc(NC(=O)C2CSCCC(=O)N2)n1 (stereo not given)	9.778%
CS(=O)(=O)N1CCC2(CC1)CC(NCc1ccccn1)c1ccccc12 (stereo not given)	90.85%
CC(C)c1ncncc1C(=O)N1CCN(Cc2ccccn2)CC1	108.4%
CCc1noc(C)c1C(=O)N1CCCN(Cc2csc(C)n2)CC1	18.09%
CNC(=O)COC1COC2(CCN(c3ncccn3)CC2)C1.O=C(O)C(F)(F)F (stereo not given)	21.38%

SMILES	Percent Effect
Cc1ccc(N2CCN(C(=O)CN3C[C@@H]4CC[C@H]3C4)CC2=O)cc1	111.2%
CN(C)c1cc(C2CCCN(C(=O)c3ccc(=O)[nH]n3)C2)ccn1 (stereo not given)	139.8%
C[C@H]1CN(C)C[C@@]12COCCN(C(=O)Cc1ccccc1)C2.O=C(O)C(F)(F)F	7.732%
Cc1ccccc1N1CCCN(C(=O)CCCn2ccnc2C)CC1	7.495%
Cl.c1nc(CCC2CCCN2)cc(N2CCCOCC2)n1 (stereo not given)	-10.48%
O=C(O)C(F)(F)F.O=C(O)C(F)(F)F.c1csc(CN2CCO[C@H]3[C@H](OCCN4CCCC4)CC[C@@H]32)n1	6.605%
O=C(O)C(F)(F)F.O=C(O)C(F)(F)F.O=C(c1cnccn1)N1CCCC2(CCN(Cc3cccnc3)C2)C1 (stereo not given)	-9.392%
COC(=O)c1sccc1S(=O)(=O)NCCC(O)c1ccco1 (stereo not given)	-8.026%
Cc1cc(C(=O)NC2(c3ccc(Br)cc3)CC2)n(C)n1	77.44%
COC(C)c1cccc(NCc2ccsc2)c1 (stereo not given)	-13.03%
O=C(c1ccc2c(c1)CCC2)N1CC[C@H](O)[C@]2(CCCO2)C1	143.9%
CN(CCCc1cnn(C)c1)C(=O)C1COc2ccccc2C1 (stereo not given)	-12.29%
O=C(N1CCCC1)N1CCCC(c2nccn2Cc2ccncc2)C1 (stereo not given)	19.93%
Cn1cc(CNCCc2cccnc2)c(-c2cccnc2)n1	4.12%
CCC(CC)C(=O)NCCc1ccn(-c2ccccc2)n1	133.4%
C[C@H]1C(=O)NC[C@H]2CN(Cc3cccc(F)c3)C[C@H]21.O=C(O)C(F)(F)F	100.1%
COc1cccc(N2CCN(C(=O)C(O)c3cccc(Cl)c3)CC2=O)c1 (stereo not given)	-25.1%
Cc1cccc(SC2CCN(Cc3nc(CC4CC4)no3)CC2)c1	-16.83%
Cc1cnn(CCCNC(=O)NCCS(=O)(=O)Nc2ccccc2)c1	96.15%
O=C(O)C(F)(F)F.O=C1COC2(CCN(Cc3ccc(F)cc3)CC2)CN1	10.25%
Cc1ccc(C(CNCc2cccn2C)N2CCOCC2)s1 (stereo not given)	12.06%
